Measurements as given in the supplement of paper PMC11219838.
Values without a mark were called inactive.

Key:
Settings in all cases: 60 µM; 5 days; temperature: 20 °C
Meloidogyne hapla J2 = test: proportion of mobile M. hapla J2 relative to DMSO control (fraction of DMSO control); higher = more viable, less nematicidal, active = 0.7 or less
In short: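 About 25 M. hapla J2 were placed in each well of a 96-well plate in distilled water, and compound was pinned in to a final 60 µM with 0.6% v/v DMSO. The sealed plates were shaken at 200 rpm at 20 °C for 5 days, after which 2 µL of 1 M NaOH went into each well. Mobility was then scored under the microscope and divided by the mean value from DMSO-only wells on the same plate. Each plate held eight such DMSO wells, and two biological replicates were averaged.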

[1] = system: Caenorhabditis elegans dauer (daf-2(e1370)); test: proportion of mobile C. elegans dauer larvae relative to DMSO control (fraction of DMSO control); higher = more viable, less nematicidal, active = 0.63 or less; extreme values may be limits of the assay
In short: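 Synchronized C. elegans larvae were kept for 48 h at 25 °C on MYOB plates seeded with E. coli OP50 to induce dauer formation, and roughly 20 dauers were transferred into each well of a 96-well plate containing liquid NGM. Compound was pinned in to a final concentration of 60 µM with 0.6% v/v DMSO, and the sealed plates were shaken at 200 rpm for 5 days at 20 °C. The fraction of mobile worms was scored under a dissection microscope against DMSO-only wells and averaged across two biological replicates.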

Ditylenchus dipsaci = test: proportion of mobile D. dipsaci (mixed stage) relative to DMSO control (fraction of DMSO control); higher = more viable, less nematicidal, active = 0.86 or less; extreme values may be limits of the assay
In short: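 Ditylenchus dipsaci nematodes were cultured on pea plants in Gamborg B-5 agar, then extracted into water through a filter funnel, and roughly 20 worms in distilled water were placed in each well of a 96-well plate. Compound was pinned in to a final concentration of 60 µM (0.6% v/v DMSO), and the sealed plates were shaken at 200 rpm for 5 days at 20 °C. Mobile worms were counted under the microscope after 2 µL of 1 M NaOH was added. Mobility is given relative to DMSO controls as the mean of two biological replicates.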

Structure (SMILES) | proportion of mobile M. hapla J2 (Meloidogyne hapla J2) | proportion of mobile C. elegans dauer larvae [1] | proportion of mobile D. dipsaci (Ditylenchus dipsaci)
Cc1ccc(-c2noc(CSc3nc4ccccc4[nH]3)n2)cc1 | 1.05 | 1 | 1
O=C(CSc1nnc(-c2cccc(Br)c2)o1)NC1CCCCC1 | 0.778 | 1 | 1
Cc1cccc(-c2noc(COc3ccccc3Cl)n2)c1 | 0.894 | 1 | 1
COc1ccc(-c2nnc(SCC(=O)Nc3c(F)cc(F)cc3Br)o2)cc1 | 1.03 | 1 | 1
CC(C)Oc1ccc(-c2nc(-c3cccnc3)no2)cc1 | 0.899 | 0 (active) | 0.675 (active)
CCSc1nnc(-c2ccc(Cl)cc2)o1 | 0 (active) | 0 (active) | 0 (active)
Cc1cc(OCc2nc(-c3ccncc3)no2)ccc1Br | 1.05 | 1 | 1
O=C(Nc1ccccc1-c1nc(-c2ccncc2)no1)c1ccccc1Cl | 0.979 | 1 | 1
CC1CC(C)CN(C(=O)CSc2nnc(-c3ccccc3)o2)C1 (configuration not stated) | 1.02 | 1 | 1
COc1ccc(-c2noc(C3CCCCC3)n2)cc1 | 0.927 | 0.779 | 1
Clc1ccc(OCc2nc(-c3ccccn3)no2)c(Br)c1 | 1.04 | 1 | 1
Brc1cccc(-c2nc(-c3ccccc3)no2)c1 | 1.02 | 1 | 1
O=C(CSc1nnc(-c2ccccc2Cl)o1)Nc1ccc(F)cc1 | 0.896 | 1 | 1
Clc1cccc(OCc2nc(-c3ccncc3)no2)c1 | 0.85 | 1 | 1
COc1ccc(OC(C)c2nc(-c3ccccn3)no2)cc1 (configuration not stated) | 1.03 | 1 | 1
Cc1cnc(NC(=O)CSc2nnc(-c3cccc(Cl)c3)o2)s1 | 0.97 | 1 | 0.9
Fc1ccc(-c2nc(-c3ccc4c(c3)OCO4)no2)cc1 | 1.02 | 1 | 1
COC(=O)c1ccc(CSc2nnc(-c3cccnc3)o2)cc1 | 1.03 | 1 | 1
COc1cccc(CSc2nnc(-c3ccco3)n2C)c1 | 0.965 | 1 | 1
Cc1ccc(-c2noc(COc3cc(C)cc(C)c3)n2)cc1 | 1.02 | 1 | 1
Cc1cccc(-c2nc(-c3ccc(Br)cc3)no2)c1 | 1.01 | 1 | 1
O=C(CSc1nnc(-c2ccncc2)o1)Nc1cccc(Cl)c1Cl | 0.818 | 1 | 1
CC(C)(C)c1ccc(-c2nc(-c3ccncc3)no2)cc1 | 1.03 | 1 | 1
Cc1ccc(-c2noc(-c3ccco3)n2)s1 | 1.11 | 0.812 | 1
Cc1ccccc1CSc1nnc(-c2ccco2)n1C | 1.03 | 1 | 0.75 (active)

Structure (SMILES) | proportion of mobile M. hapla J2 (Meloidogyne hapla J2) | proportion of mobile C. elegans dauer larvae [1] | proportion of mobile D. dipsaci (Ditylenchus dipsaci)
COc1nc(C)ccc1-c1noc(-c2ccc(F)cc2)n1 | 0.992 | 1 | 1
Cc1cc(OCc2nc(-c3ccncc3)no2)c(C)cc1Br | 0.866 | 1 | 1
COc1ccc(-c2nc(-c3ccc(C(F)(F)F)cc3)no2)cc1 | 0.966 | 1 | 1
O=C(CSc1nnc(-c2ccco2)o1)Nc1ccc(Br)cc1 | 1.05 | 1 | 1
FC(F)(F)c1cccc(-c2noc(-c3ccc4c(c3)OCO4)n2)c1 | 1.06 | 1 | 1
Clc1ccc(OCc2nc(-c3ccccc3)no2)c(Cl)c1 | 0.796 | 1 | 1
O=C(CSc1nnc(-c2ccco2)o1)Nc1cccc(C(F)(F)F)c1 | 0.879 | 1 | 1
Brc1cccc(-c2nnc(SCc3ccccc3)o2)c1 | 0.968 | 1 | 1
N#Cc1ccc(CSc2nnc(-c3ccccc3)o2)cc1 | 0.798 | 1 | 1
Cc1ccc(OCc2nc(-c3ccc4c(c3)OCO4)no2)cc1C | 1.04 | 1 | 1
O=C(CSc1nnc(-c2ccco2)o1)Nc1ccccc1F | 0.933 | 1 | 1
Cc1cc(NC(=O)CSc2nnc(-c3ccc(Cl)cc3Cl)o2)no1 | 0.833 | 1 | 1
Cc1ccc(NC(=O)CSc2nnc(-c3ccccc3)o2)c(C)c1 | 0.951 | 1 | 1
O=C(CSc1nnc(-c2ccc(Cl)cc2)o1)NC1CC2CCC1C2 (configuration not stated) | 0.693 (active) | 1 | 1
Cc1ccccc1OCc1nc(-c2ccc(Cl)cc2)no1 | 1.04 | 1 | 1
Cc1ccc(Cl)cc1NC(=O)CSc1nnc(-c2ccncc2)o1 | 0.913 | 1 | 1
Cc1ccc(-c2noc(COc3cc(C)ccc3C)n2)cc1 | 0.994 | 1 | 1
CCOc1nc(-c2ccc(C)cc2)ccc1-c1noc(-c2ccco2)n1 | 0.944 | 1 | 1
CC(C)C(=O)Nc1ccccc1-c1nc(-c2ccccn2)no1 | 0.995 | 1 | 1
CCCCc1nc(-c2ccc(-c3ccc(C)cc3)nc2OC)no1 | 0.843 | 1 | 1
CCOc1cc(-c2nc(-c3ccccc3C)no2)cc(OCC)c1OCC | 0.821 | 1 | 1
COc1ccccc1-c1noc(-c2ccccc2C)n1 | 0.962 | 1 | 1
Cc1ncc2c(c1-c1noc(-c3ccccc3)n1)CCC2 | 0.921 | 0.929 | 1
COc1cccc(-c2nnc(SCC(=O)NC3CCCCC3)o2)c1 | 0.869 | 1 | 1
COc1ccc(C(=O)CSc2nnc(-c3ccccc3)o2)cc1 | 0.987 | 1 | 1

Structure (SMILES) | proportion of mobile M. hapla J2 (Meloidogyne hapla J2) | proportion of mobile C. elegans dauer larvae [1] | proportion of mobile D. dipsaci (Ditylenchus dipsaci)
CCCOc1ccc(-c2ccc(-c3nc(-c4ccccn4)no3)cc2)cc1 | 0.969 | 1 | 1
CCCc1ccc(-c2nc(-c3ccc(F)cc3)no2)cc1 | 1.01 | 0.714 | 1
COc1ccc(Cl)cc1NC(=O)CSc1nnc(-c2ccc(Br)cc2)o1 | 1.03 | 1 | 1
Cc1cc(C)c(CSc2nnc(-c3ccccc3)o2)c(C)c1 | 0.962 | 1 | 1
COc1ccc(CC(=O)Nc2ccc(-c3noc(COc4cccc(C)c4C)n3)cc2)cc1 | 0.88 | 1 | 1
Clc1ccc(OCc2ccccc2)c(-c2nc(-c3cccnc3)no2)c1 | 1.01 | 1 | 0.917
COc1ccccc1-c1noc(-c2ccccc2F)n1 | 0.91 | 1 | 1
O=C(CSc1nnc(-c2ccccc2Cl)o1)NCc1ccccc1 | 1.04 | 1 | 1
Cc1ccc(OCc2nc(-c3ccc(F)cc3)no2)cc1C | 1.03 | 1 | 1
Cc1cccc(-c2noc(-c3ccccc3F)n2)c1 | 0.874 | 1 | 1
Clc1ccc(-c2nc(-c3ccncc3)no2)cc1 | 1.03 | 1 | 1
COc1ccccc1NC(=O)CSc1nnc(-c2ccccc2)o1 | 1.04 | 1 | 1
Clc1ccccc1OCc1nc(-c2ccc(Br)cc2)no1 | 1.02 | 1 | 1
O=C(CSc1nnc(-c2ccccc2Cl)o1)Nc1ccc(Br)cn1 | 0.851 | 1 | 1
O=C(Nc1ccc(-c2noc(-c3ccc(F)cc3)n2)cc1)c1ccc(Br)o1 | 0.972 | 1 | 1
Clc1cccc(-c2nc(-c3ccccc3Cl)no2)c1 | 0.991 | 1 | 1
CC(C)(C)NC(=O)CSc1nnc(-c2ccc(C(C)(C)C)cc2)o1 | 1.02 | 1 | 1
COc1cccc(-c2noc(-c3cc(C)ccc3C)n2)c1 | 0.995 | 1 | 1
COc1ccc(-c2nnc(SCC(=O)N(C)c3ccccc3)o2)cc1 | 1.05 | 1 | 1
COC(=O)c1ccc(CSc2nnc(-c3ccncc3)o2)cc1 | 0.999 | 1 | 1
COc1ccc(-c2noc(COc3ccc(Cl)cc3Cl)n2)cc1 | 0.874 | 1 | 1
Cc1ccc(-c2nnc(SCc3ccccc3F)o2)cc1 | 0.636 (active) | 1 | 1
Cc1ccccc1-c1noc(-c2ccc(F)cc2)n1 | 0.909 | 1 | 1
Cc1csc(NC(=O)CSc2nnc(-c3cccc(Cl)c3)o2)n1 | 1.05 | 1 | 1
